Screening data deposited in PubChem by several laboratories.
Most compounds without a hit are left out; they make up all but 7% or so of the library.
rCAG RNA binder: molecules binding r(CAG) RNA repeats; inhibition, % at 3 µM; AID 651821; r(CAG) RNA repeat, TO-PRO-1 dye displacement fluorescence; hit rate 1.3% among 370,000;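 active = inhibition above the plate cutoff, the mean of all test compounds on that plate plus 3 SD, cut at about 35% in these data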;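 also: higher means more dye released from RNA so lower well fluorescence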
KLK7 zymogen act: activators of human kallikrein-7 zymogen; P49862; purified proKLK7, EDANS-DABCYL substrate fluorescence; 100% is mature enzyme control, 0% vehicle; activation, % at 7 µM; hit rate 0.9% among 370,000;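 active = activation above the mean of all tested compounds plus 3 SD, computed per campaign excluding outliers beyond control limits, cut at about 13% in these data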
Target sequence (P49862 whole entry, looked up): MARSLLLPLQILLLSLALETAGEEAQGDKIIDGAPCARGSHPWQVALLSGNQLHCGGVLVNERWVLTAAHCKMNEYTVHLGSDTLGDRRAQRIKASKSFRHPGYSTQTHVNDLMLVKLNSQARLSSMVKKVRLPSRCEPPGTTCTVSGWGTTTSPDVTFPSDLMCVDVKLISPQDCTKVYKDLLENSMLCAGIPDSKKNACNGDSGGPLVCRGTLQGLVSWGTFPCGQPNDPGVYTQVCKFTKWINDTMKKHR
AHR activator: activates the human aryl hydrocarbon receptor; AHR-responsive luciferase reporter cells, luminescence; hit rate 2.5% among 320,000; P35869; activation, % at 5 µM; in the data active = activation above about 47%
ADAM17 inh: inhibits human ADAM17 | P78536 | recombinant ADAM17, EDANS/DABCYL FRET peptide cleavage | inhibition, % at 6.95 µM | hit rate 0.83% among 370,000 | AID 720648;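 active = inhibition above the mean of compounds lying between control limits plus 3 SD, set per campaign, cut at about 8.5% in these data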
NR3A LBD binder: NR3A (human) ligand-binding domain modulation. hit rate 2.5% among 340,000. Tm shift relative to glycine control, % at 25 µM. NR3A LBD differential scanning fluorimetry, Tm shift; 0% = protein alone, 100% = glycine-bound protein;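 active = melting temperature shift of at least 10% of the positive control shift, at one fixed dose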
ADAM10 inh: ADAM10 inhibition, QFRET primary screen. recombinant ADAM10, EDANS/DABCYL FRET peptide cleavage, 3 h. O14672. inhibition, % at 7 µM. hit rate 0.62% among 370,000;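 active = inhibition above a per-campaign cutoff equal to the mean of compounds falling between control-based bounds plus 3 SD, cut at about 20% in these data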
ADAM10 ctr: counter-screen for ADAM17 exosite inhibitors: inhibitors of human ADAM10; shares compounds with ADAM17 inh; recombinant ADAM10, EDANS/DABCYL FRET peptide cleavage, 3 h; inhibition, % at 6.95 µM; hit rate 47% among 2,900; AID 743256;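 active = mean inhibition over the triplicate runs exceeds the activity threshold set in the earlier primary screen, cut at about 20% in these data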
ADAM17 confirm: human ADAM17 inhibition, confirmation | recombinant ADAM17, EDANS/DABCYL QFRET peptide cleavage | inhibition, % at 6.95 µM | shares compounds with ADAM17 inh | hit rate 65% among 2,900;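 active = mean inhibition across replicates above the hit cutoff set in the primary screen, cut at about 8.5% in these data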
Numbers stand for hits; . = inactive; / = no result shown; ! = a repeat was not active.

SMILES	rCAG RNA binder	KLK7 zymogen act	AHR activator	ADAM17 inh	NR3A LBD binder	ADAM10 inh	ADAM10 ctr	ADAM17 confirm
CC(Oc1cccc(Cl)c1)C(=O)N(C)CC(=O)Nc1ccc(N2CCOCC2)cc1 (centres undefined)	.	.	.	.	.	.	/	/
Cn1c(=O)c(C(=O)N2CCc3ccccc32)cc2cccnc21	.	.	.	.	.	.	/	/
CC/C(C)=N/Nc1nc2c(c(=O)[nH]c(=O)n2C)n1Cc1ccccc1	.	.	.	9.1	.	.	.	.
COc1cccc(CNC(=O)[C@H]2CCCN2C(=O)[C@H]2CCCN2C(=O)c2ccccc2)c1	.	.	/	.	/	.	/	/
N#CCC(CNc1ncc(C(F)(F)F)cc1Cl)OC(=O)c1ccc(Cl)cc1Cl (centres undefined)	.	.	.	9.6	14.2	.	40.6	19.0
OC(c1ccccc1)(c1ccccc1)C1CCN(CCCOc2ccc(C(F)(F)F)cc2)CC1	.	.	/	11.1	/	.	24.2	9.8
O=C(c1ccc(S(=O)(=O)c2cccc(Cl)c2)c([N+](=O)[O-])c1)N1CCN(Cc2ccccc2)CC1	.	.	.	10	.	.	25	17
COC(=O)[C@H](C(C)C)N1Cc2nnn(Cc3ccc(C)cc3)c2-c2ccccc2S1(=O)=O	.	.	/	.	/	.	/	/
Cc1ncc([N+](=O)[O-])n1CC(=O)N/N=C/c1ccccc1F	.	.	.	9.9	.	.	.	.
C#CCN(C[C@@H]1[C@@H](OC(=O)Nc2cccs2)[C@@H](OC(=O)Nc2cccs2)Cn2c(=O)n(CCCCCC)c(=O)n21)S(=O)(=O)c1ccc(C)cc1	.	.	/	10.5	/	.	.	10.4
CC(C)C[C@H](CO)N(Cc1ccccc1)S(=O)(=O)N(Cc1ccccc1)[C@@H](CO)CC(C)C	.	.	.	13.1	.	.	46.9	26.0
Cc1ccc(S(=O)(=O)NN=Cc2ccc(N3CCOCC3)cc2)cc1[N+](=O)[O-]	.	.	.	.	.	.	/	/
C=CCn1c(-c2csc3c2CCC(C)C3)n[nH]c1=S (centres undefined)	.	.	.	10.7	.	.	.	13.1
Cc1cc(C)c(S(=O)(=O)Nc2ccc3c4c(cccc24)CC3)c(C)c1	.	.	.	9.3	.	.	.	11.7
O=C(NCCN1CCC(Cc2ccccc2)CC1)C1CCCN(S(=O)(=O)c2ccc(Cl)s2)C1 (centres undefined)	.	.	/	.	/	.	/	/
CC(/C=N/NC(=O)CSc1nc(C)cc(C)n1)=C\c1ccccc1	.	.	.	.	.	.	/	/
COc1ccc(CN[C@@H]2CC[C@@]34CCCN3C(=O)CCC[C@H]4C2)cc1OC	/	/	/	.	/	.	/	/
COc1ccc(N2CCN(C(=O)CN(c3cccc(Br)c3)S(C)(=O)=O)CC2)cc1	.	.	.	14	.	.	.	.
CCc1ccc(N(CC(=O)Nc2nc3ccc(C)cc3s2)S(=O)(=O)c2c(C)noc2C)cc1	.	.	.	9.7	.	.	46.5	25.8
COC(=O)C1=CN(CCOC23CC4CC(CC(C4)C2)C3)C=C(C(=O)OC)C1c1ccsc1	.	.	.	.	.	.	/	/
Nc1cc(S(=O)(=O)N2CCCCC2)ccc1Oc1ccc(Cl)cc1	.	.	.	8.8	.	.	.	11.2
COC(=O)[C@]12C[C@H](CC(=O)NCc3ccc(C)o3)C(=O)N(Cc3ccccc3)C1=C[C@H](C(C)(C)C)O[C@@H]2C	.	.	/	10	/	.	.	.
Cc1nc(NC(=O)COC(=O)CCc2nc3ccccc3s2)c(Cl)cc1Cl	.	.	.	.	.	.	/	/
O=C(CN1C(=O)NC2(CCCc3ccccc32)C1=O)N1CCCCC1 (centres undefined)	.	.	.	.	.	.	/	/
COc1ccc(NC(=O)c2ccc(S(=O)(=O)N3CCCCC3)cc2)cc1OC	.	.	.	9.0	.	.	.	10.5
SMILES	rCAG RNA binder	KLK7 zymogen act	AHR activator	ADAM17 inh	NR3A LBD binder	ADAM10 inh	ADAM10 ctr	ADAM17 confirm
Cc1sc(NC(=O)c2ccccc2)c(C(=O)c2ccccc2)c1C	.	.	.	.	.	.	/	/
O=C(O)c1cccc(N2C(=O)c3ccc4c5c(ccc(c35)C2=O)C(=O)N(c2cccc(C(=O)O)c2)C4=O)c1	.	.	.	.	.	.	/	/
O=C(OCC#CCSc1nnc(-c2cc3ccccc3cc2O)o1)c1ccc(F)cc1	/	/	/	.	/	.	/	/
Cc1cc(OCC(=O)OCC(=O)NCc2ccc3c(c2)OCO3)ccc1Cl	.	.	.	11	.	.	.	9.1
Cc1cccc(C2=CC(=O)CC(C)(C)C2=O)c1	.	.	/	.	/	.	/	/
Cc1ccccc1-n1nc2c(c1NC(=O)c1ccc(S(=O)(=O)N(C)C)cc1)CSC2	.	.	.	13.3	.	.	.	9.4
CC(C)N(CCNS(=O)(=O)c1ccc(Cl)cc1)C(C)C	.	.	.	.	.	.	/	/
COCC(C)N=C1NN=C(c2c[nH]c3ccccc23)CS1 (centres undefined)	.	.	.	.	.	.	/	/
O=C(COC(=O)c1cccnc1Cl)Nc1nc(-c2ccccc2)cs1	.	.	.	.	.	.	/	/
COc1cc(/C=N\NC(=O)c2ccccc2F)ccc1Oc1ccc([N+](=O)[O-])cn1	.	.	.	10.0	.	.	.	.
COc1ccc(Cc2nnc(N/N=C/c3ccc(O)cc3)[nH]c2=O)cc1OC	.	.	.	9.3	.	.	.	.
COc1ccccc1NS(=O)(=O)c1ccc(C)c(NC(=O)c2ccc(S(=O)(=O)N3CCCCCC3)cc2)c1	.	.	.	12.1	.	.	35.5	18.4
COC(=O)c1cccc(C(=O)N2CCCC(Nc3ccc(C)c(C)c3)C2)c1 (centres undefined)	.	.	.	11.4	.	.	.	.
COc1ccc(CNS(=O)(=O)/C=C/c2ccccc2CNC(=O)OC(C)(C)C)cc1	.	.	/	.	/	.	/	/
O=C(N/N=C1\CC2CC=CC12)c1ccc(Br)cc1 (centres undefined)	.	.	.	.	.	.	/	/
CCOC(=O)c1oc2cc(O)cc(C)c2c(=O)c1-c1cscn1	.	.	.	10.2	.	.	.	.
CC(=O)OCC(=O)[C@@]12OC3(CCCC3)O[C@@H]1C[C@H]1[C@@H]3CCC4=CC(=O)C=C[C@]4(C)[C@@]3(F)[C@@H](O)C[C@@]12C	.	.	.	8.7	.	.	.	.
COc1cc(C(=O)NC(=S)NNC(=O)c2cnccn2)cc(OC)c1OC	.	.	.	11	.	.	.	.
CC(C)c1[nH]nc2c1C(c1ccc(F)cc1)N(Cc1ccccc1)C2=O (centres undefined)	.	.	/	.	/	.	/	/
Cc1ccc(-n2nnnc2CNC(=O)C2CC(=O)N(c3ccccc3)C2)cc1C (centres undefined)	.	.	.	9.4	.	.	.	.
